# Screen size: about 400,000 compounds; about 13,000 (3.2%) were called active. Inconclusive results (about 18%) are left out. The call rests on the fitted dose curve; in most records, active means well fitted cell-killing curve with a large enough effect; inconclusive means small, poorly fitted or top-dose-only effect, or effect the other way; inactive means flat fitted curve, though single readings scatter. What follows is part of a selection rich in actives, with near analogues and random picks from the rest. Entries that show only a call come without a potency.
# Assay: qHTS assay for MDR1-selective chemotherapeutics: Primary screen using the drug-selected MDR subline cells KB-V1; further: nearly all actives have a fitted effect of over 60% in size
# Conditions: KB-V1 MDR cells viability, CellTiter-Glo, 72 h; series mostly up to 46.1 µM
# In short: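 Drug-selected KB-V1 cells, grown in DMEM lacking phenol red with 10% FBS, receive compound titrations; after three days at 37 degrees C, surviving cell ATP is quantified by CellTiter-Glo luminescence and responses normalized and curve-fitted.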
# Potency means the concentration at half of the fitted maximal effect.
row,Compound,Potency
1,CCc1ccc(-n2nc(C)c3c(C)cc(=O)n(CC(=O)Nc4ccc(F)cc4C)c32)cc1,inactive
2,COC(=O)c1ccccc1NC(=O)Cn1c(=O)cc(C)c2c(C)nn(-c3cccc(Cl)c3C)c21,inactive
3,CCOc1ccc(CNC(=O)c2ccc3c(c2)nnn3C2CCCC2)cc1,inactive
4,COc1ccc([N+](=O)[O-])cc1NC(=O)C(C)OC(=O)C1c2ccccc2Oc2ccccc21 (stereo not drawn),9.2 µM (active)
5,N#CCSc1nc2ccc(N3CCOCC3)cc2c(=O)n1CCc1ccccc1,3.26 µM (active)
6,COc1cccc(NC(=O)N(C)C[C@@H]2Oc3ncc(Br)cc3C(=O)N([C@@H](C)CO)C[C@H]2C)c1,inactive
7,CSCCC(C(=O)NC(C)(C)C)n1c(-c2ccccc2)nc2ccccc21 (stereo not drawn),inactive
8,CC1(C(=O)NS(=O)(=O)c2cccc(OC(F)F)c2)CCN1C(=O)COc1ccc(Cl)cc1 (stereo not drawn),inactive
9,COc1ccc(-c2noc(CSc3nnc(-c4ccccc4)n3-c3ccc(F)cc3)n2)c(OC)c1,inactive
10,O=C(Nc1ccc(S(=O)(=O)Nc2ncccn2)cc1)c1cncc(Br)c1,inactive
11,CCS(=O)(=O)N1Cc2ccccc2CC1C(=O)Nc1nc2ccc(F)cc2s1 (stereo not drawn),14.6 µM (active)
12,CN(CC(=O)Nc1cccc2c1CCCC2)S(=O)(=O)c1ccc(Cl)cc1,inactive
13,CN(Cc1cnccn1)C(=O)c1cc(COc2cccc(C(F)(F)F)c2)on1,inactive
14,O=NN(CCCl)C(=O)NCCc1cccc[n+]1[O-],inactive
15,Cc1cccc(-n2c(SCC(N)=O)nc3c(oc4ccccc43)c2=O)c1,inactive
16,COc1ccc2c(c1)C(c1cccs1)=NNC(c1cccnc1)=N2,inactive
17,c1ccc2c(c1)nnn2-c1ccncc1,inactive
18,CC(=O)N1CCCc2cc(S(=O)(=O)N3CCCC(C(=O)NCc4ccc(Cl)cc4)C3)ccc21 (stereo not drawn),inactive
19,Cc1ccc2cccc(NC(=O)C(C)Oc3ccc(C)c(C)c3)c2n1 (stereo not drawn),inactive
20,CCOc1ccc(CCN2C(=S)N([C@@H](CC(C)C)CN3CCC[C@@H]3CN3C(=S)NC[C@@H]3Cc3ccc(O)cc3)C[C@@H]2Cc2ccc(O)cc2)cc1,inactive
21,OCCn1c(-c2ccccc2)csc1=Nc1ccccc1,14.6 µM (active)
22,FC(F)(F)c1cccc(Nc2ncnc3ccccc23)c1,18.4 µM (active)
23,Cn1cccc1Cc1nnc(SCC(=O)NCCc2ccccc2)n1-c1ccc(F)cc1,inactive
24,O=C(Nc1ccccc1)c1ccccc1Br,inactive
25,SCc1nc2ccc(Cl)cc2[nH]1,inactive

row,Compound,Potency
1,CCCn1nc(C(=O)OCc2nc(N)nc(Nc3ccccc3C)n2)c2ccccc2c1=O,20.6 µM (active)
2,COc1ccc(OC)c(Cc2cnc3nc(N)nc(N)c3c2C)c1,10.3 µM (active)
3,Cc1ccc(C)c(N2CCN(C(=O)CN3C(=O)COc4ccc(S(=O)(=O)N5CCCCCC5)cc43)CC2)c1,inactive
4,CN(CC(=O)Nc1cccc(F)c1)CC(=O)Nc1cccc([N+](=O)[O-])c1,11.6 µM (active)
5,COc1ccc(CCNC(=O)Cn2c(=O)n(-c3ccccc3)c(=O)c3c(C)c(C)sc32)cc1OC,inactive
6,Cc1cccc(C(=O)NCC(=O)OCC(=O)N2CC3(C)CC2CC(C)(C)C3)c1 (stereo not drawn),inactive
7,Cc1cc(-c2n[nH]c(=S)n2/N=C/C(Br)=C/c2ccccc2)n[nH]1,10.3 µM (active)
8,Cc1ccc(-c2noc(CSc3nnnn3-c3ccccc3)n2)cc1,inactive
9,Cc1ccccc1CS(=O)(=O)CC1(O)CCN(C(=O)c2cccc(C(F)(F)F)c2)CC1,14.6 µM (active)
10,Cc1cc(S(=O)(=O)NC2CCCC2)ccc1-n1cnnn1,inactive
11,CCN(CCCNC(=O)Cn1ncc2c3ccccc3n(C)c2c1=O)Cc1ccccc1,inactive
12,CCc1nc2ccc(C(=O)Nc3ccc(OC)c(OC)c3)cn2c1N(C)C(=O)c1cccc(OC)c1,inactive
13,CCCN(CC1COc2ccccc2O1)C(=S)Nc1ccc(C)cc1 (stereo not drawn),inactive
14,COC(=O)c1ccc2c(c1)S(=O)(=O)NC2C (stereo not drawn),inactive
15,COCc1ccc(C(=O)N2CCc3c([nH]c4ccccc34)C2c2ccccn2)s1 (stereo not drawn),18.4 µM (active)
16,CC1CN(C(=O)c2cccc(NS(=O)(=O)c3ccc(Br)cc3)c2)CC(C)O1 (stereo not drawn),inactive
17,CC(=O)c1ccc(NC(=O)CCc2nc(-c3ccc(C)cc3)no2)cc1,inactive
18,COc1cc(C#Cc2ccc3cc(CCCO)oc(=O)c3c2)cc(OC)c1,3.66 µM (active)
19,CCNC(=O)CC1C(=O)N(c2ccc(F)cc2)C(=O)N1Cc1cccs1 (stereo not drawn),inactive
20,CCN(CCCNC(=O)c1cc(Nc2ccc(OC)cc2)nc2ccccc12)c1cccc(C)c1,inactive
21,CC1(C(=O)Nc2cccc3c2CCCC3)CCN1C(=O)CCc1ccc(Cl)cc1Cl (stereo not drawn),inactive
22,O=C(C(=O)N1CCC(c2ccccc2)CC1)c1ccccc1,inactive
23,O=C(Nc1cccc(-c2nnc(-c3ccccc3)o2)c1)C1CCCO1 (stereo not drawn),inactive
24,CCOC(=O)C1CCN(C(=O)c2oc3ccc(S(=O)(=O)N4CCCCCC4)cc3c2C)CC1,inactive
25,COc1ccccc1CCNC(=O)C(=O)NCCC1CCCCN1S(=O)(=O)c1cccs1 (stereo not drawn),inactive

row,Compound,Potency
1,C=CCn1nc(C(=O)OCC)cc1-c1sc(NC(=O)c2ccccc2)nc1C,inactive
2,O=C(c1cccs1)C1C(c2ccc(Br)cc2)NC(=S)NC1(O)C(F)(F)F (stereo not drawn),20.6 µM (active)
3,CCCCN(C(C)=O)c1ccc2c(c1)C1CC2CCN1Cc1ccccc1 (stereo not drawn),inactive
4,O=C(Cn1cc(C(F)(F)F)ccc1=O)N/N=C/c1ccc(Cl)cc1Cl,inactive
5,CCN1CCN(CCNC(=O)c2ccc3c(c2)NC(=O)/C(=C\c2cccc(Cl)c2)S3)CC1,inactive
6,COc1ccc(C(=O)NCC[N+](C)(C)C)cc1,inactive
7,Cc1nnc(SCC(=O)N2CCN(c3ccccc3)CC2)n1-c1ccccc1,inactive
8,COc1ccc(CN2CCC(C)(Oc3cccc(F)c3)C2)c2ccccc12 (stereo not drawn),inactive
9,O=S1(=O)CC(N2CCC(Cc3ccccc3)CC2)CN1Cc1ccccc1 (stereo not drawn),inactive
10,Cc1cccc(NC(=O)Nc2ccc(OCc3ccccc3)cc2)n1,inactive
11,COc1ccc(CCNC(=O)CCCCn2c(=O)c3ccccc3n(Cc3ccccc3)c2=O)cc1OC,inactive
12,C#CCN(C[C@H]1[C@H](OC(=O)NC2CCCC2)[C@H](OC(=O)NC2CCCC2)C[C@H]2C(=O)N(c3ccccc3)C(=O)[C@@H]12)S(=O)(=O)c1ccc(C)cc1,inactive
13,Cc1ccc(Cc2c(-c3ccc(C)cc3)nc3c4ccccc4ccn23)cc1,inactive
14,Cc1c(NS(=O)(=O)c2ccc(Cl)cc2)c(=O)n(-c2ccccc2)n1C,inactive
15,Cc1c(CCO)sc[n+]1CC(=O)c1ccc2ccccc2c1,inactive
16,CN(C)C(=S)N=c1ssc(=S)n1Cc1ccco1,4.11 µM (active)
17,O=c1oc(/C=C/c2ccccc2)nc2ccccc12,inactive
18,CS(=O)(=O)N1CCN(c2ccc(C(=O)NC3C4CC5CC(C4)CC3C5)cc2[N+](=O)[O-])CC1 (stereo not drawn),11.6 µM (active)
19,O=c1[nH][nH]c2c1[C@H](c1ccc(Cl)cc1)O[C@H](CCc1ccccc1)C2,inactive
20,CC1(C(=O)NS(=O)(=O)c2ccc(C#N)cc2)CCN1C(=O)CC1CCCC1 (stereo not drawn),inactive
21,CCCCC(=O)OC1=CN(Cc2ccccc2)S(=O)(=O)c2ccccc21,inactive
22,CCc1nc2ccccc2c(C(=O)NCc2ccc(OC)cc2)c1C,inactive
23,CC(C)c1ccc(S(=O)(=O)Nc2ccc(O)c(Sc3nc4ccccc4s3)c2)cc1,16.4 µM (active)
24,CCNC(=O)C1(C)CCCN(C(=O)c2c(C)noc2C)C1 (stereo not drawn),inactive
25,Cc1ccc(NC(=O)CC2C(=O)N(Cc3ccccc3)C(=S)N2NC(=O)c2cccc(F)c2)c(C)c1 (stereo not drawn),4.11 µM (active)

row,Compound,Potency
1,Cc1cc(Cl)ccc1NC(=O)Cc1ccc(NC(=O)N2CCCCc3ccccc32)cc1,inactive
2,CC1(C(=O)NS(=O)(=O)c2cccc(F)c2)CCN1C(=O)Cc1cc(F)ccc1F (stereo not drawn),inactive
3,CCN(c1ccccc1)S(=O)(=O)c1ccc(C(=O)Nc2ccccc2OC)cc1,inactive
4,CCOC(=O)C1C(c2ccc(O)cc2)NC(=O)NC1(O)C(F)(F)F (stereo not drawn),inactive
5,O=C(C1CCCO1)N1CCN(C(=O)C23CC4CC(CC(C4)C2)C3)CC1 (stereo not drawn),inactive
6,N=c1c2c3c(sc2ncn1CCCN1CCOCC1)CCCCC3,8.2 µM (active)
7,CCN(CC)CCNc1ncnc2c1cnn2-c1cc(Cl)ccc1C,inactive
8,Cc1cccc(C)c1NC(=O)CNC(=O)c1ccc(N2CCOCC2)c([N+](=O)[O-])c1,inactive
9,Cc1cc([N+](=O)[O-])ccc1NS(=O)(=O)c1ccccc1,inactive
10,O=C(Nc1cccc2ccccc12)NC1CC1,inactive
11,c1ccc(CNCc2ccc(CNCc3ccccc3)cc2)cc1,inactive
12,Cc1ccccc1N1CCN(CCCOc2ccc3c(C)cc(=O)oc3c2)CC1,11.2 µM (active)
13,COc1cc(CNC(=O)c2cc3n(n2)CCCN(Cc2cccc(F)c2)C3=O)cc(OC)c1OC,inactive
14,O=C(c1ccc(S(=O)(=O)NCc2ccco2)cc1)N1CCN(c2ccccc2)CC1,inactive
15,COc1cc2[nH]c(O)c(C=O)c2cc1OC,inactive
16,Cn1cc(S(=O)(=O)N2CCCCCC2)cc1C(=O)N1CCN(c2ccc(F)cc2)CC1,inactive
17,COc1cc(CN2CCC(C(N)=O)CC2)ccc1OCc1ccccc1,inactive
18,Nc1nc(NCCCN2CCOCC2)nc(Nc2ccccc2)c1[N+](=O)[O-],23.1 µM (active)
19,O=C(c1ccc(S(=O)(=O)N2CCOCC2)cc1)N1CCN(c2ccccc2)CC1,16.4 µM (active)
20,O=C(Nc1ccccc1)c1ccc(NC(=O)c2cccs2)cc1,inactive
21,COC(=O)C[C@@H]1C=C[C@@H](NS(=O)(=O)c2cccc(OC)c2)[C@@H](CO)O1,inactive
22,O=C(Nc1ccc(-c2nc3ccccc3[nH]2)cc1)c1ccncc1,inactive
23,CCCNC(=O)C1(C)CCCN(C(=O)c2oc3ccccc3c2C)C1 (stereo not drawn),inactive
